# Assay outcomes as filed in PubChem.
# Shiga toxin inh – A qHTS for Small Molecule Inhibitors of Shiga Toxin; Vero cells, Shiga toxin protein synthesis inhibition reporter; inhibition, % at 38.7 µM; 9.2% of 290,000 active; AID 2315, 2010; in the data active = inhibition mostly above about 28%, no sharp cut-off; inactive = mostly below about 43%
# Pf growth 48h – Primary qHTS for delayed death inhibitors of the malarial parasite plastid, 48 hour incubation; Potency, µM (titrated, usually from 28.7 µM), most hits filed as inhibitors; P. falciparum luciferase growth in erythrocytes, 48 h; AID 504832, 2011; 5.9% of 310,000 active
#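 Erythrocytes infected with P. falciparum carrying an integrated firefly luciferase reporter (2% hematocrit, 0.1% parasitemia final) were exposed to compounds in RPMI 1640 with 0.5% Albumax at 37 C, 5% CO2. Growth inhibition was scored as reduced luminescence.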
# Cycloheximide cs – Cycloheximide Counterscreen for Small Molecule Inhibitors of Shiga Toxin | max response, % | 12% of 300,000 active | cell reporter, cycloheximide protein synthesis inhibition counterscreen | AID 2314, 2010; in the data active = max response mostly above about 13%, no sharp cut-off; inactive = mostly below about 14%; note: read at 38.3 µM for the half of the compounds with a filed dose
# NS1 inh – qHTS Assay for Inhibitors of Influenza NS1 Protein Function; Potency, µM (top dose mostly 46.1 µM); AID 2326, 2010; 0.4% of 270,000 active; calls by dose curve; note: actives are rising curves; nearly all actives have a fitted effect of over 50% in size
#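 Read-out: OD600 growth recovery of NS1-expressing budding yeast. Cells grown overnight at 30C in -URA glucose medium, washed, resuspended and diluted 1:100 in 2% galactose assay medium, pH 6.0. Same strain lacking NS1 served as positive control.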
# Giardia FBPA inh – qHTS Assay for Inhibitors of Fructose-1,6-bisphosphate Aldolase from Giardia Lamblia. purified Giardia FBPA. A8B2U2. AID 2451, 2010. 0.71% of 290,000 active. Potency, µM (series often up to 59.6 µM), most hits filed as inhibitors; note: nearly all actives have a fitted effect of over 55% in size
# Target sequence (A8B2U2 whole entry, looked up): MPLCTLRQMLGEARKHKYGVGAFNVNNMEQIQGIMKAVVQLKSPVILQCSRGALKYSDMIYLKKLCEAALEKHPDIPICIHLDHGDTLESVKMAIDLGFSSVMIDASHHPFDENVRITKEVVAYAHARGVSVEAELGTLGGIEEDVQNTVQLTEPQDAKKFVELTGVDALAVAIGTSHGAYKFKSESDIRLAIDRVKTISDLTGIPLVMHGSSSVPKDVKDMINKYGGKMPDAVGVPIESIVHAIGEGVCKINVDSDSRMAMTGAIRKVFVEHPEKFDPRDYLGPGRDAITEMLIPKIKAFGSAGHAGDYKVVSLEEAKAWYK
#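 40 nM FBPA preincubated 10 min at RT with compound (up to 57.5 uM final), then substrate plus GAPDH/TPI/NAD/arsenate coupling and diaphorase/resazurin added. Fluorescence read after 20 min at RT, 525/598 nm.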
# Pf growth 96h – Primary qHTS for delayed death inhibitors of the malarial parasite plastid, 96 hour incubation | P. falciparum luciferase reporter growth, 96 h | Potency, µM (doses to about 28.7 µM), most hits filed as inhibitors | 6.9% of 320,000 active
#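 Readout is luminescence from an integrated firefly luciferase in P. falciparum. Red cells, 2% hematocrit and 0.05% parasitemia final, were cultured with compound through two parasite generations (96 hours) at 37 C, 5% CO2.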
# A number is an active result; - = inactive; ? = inconclusive; . = no result shown; + = active, no number; [ ] = another dose, or the depositor's remark. Shown are actives, neighbours in structure and some others; about 21% of the full set was active somewhere. Unless noted, calls come from the whole dose curve; as a rule, active = well fitted curve in the direction sought with a large enough effect; inconclusive = small, poorly fitted or top-dose-only effect, or another doubt; inactive = no such curve, though single readings can be large; an effect the other way counts as inactive or inconclusive.
SMILES,Shiga toxin inh,Pf growth 48h,Cycloheximide cs,NS1 inh,Giardia FBPA inh,Pf growth 96h
O=C(NS(=O)(=O)N1CCCC1)C1=C(N2CCCC2)COC1=O,.,-,.,.,.,-
CC(C)CNC(=O)C(=O)Nc1cc2c3c(c1)C(C)C(=O)N3CCC2 (stereo unspecified),-,-,-,-,.,15µM
O=C(Nc1ccccc1C(=O)N/N=C/c1ccc(O)cc1)c1ccccc1,-,-,28.5,-,-,-
COC(=O)c1ccc(C(=O)N(Cc2ccccc2)c2ccccc2)cc1,-,?,-,-,-,-
Cc1cc(C)c(NC(=O)C(C)Sc2nnc(-c3ccco3)n2-c2ccccc2)c(C)c1 (stereo unspecified),-,-,-,-,-,-
CC(C)=CCC/C(C)=C/CO/N=C1/C[C@@H](O)[C@@H](O)[C@@H]2[C@@H]3C(=O)N(C4CCCCC4)C(=O)[C@H]3CC[C@H]12,.,.,.,.,-[12.9 µM],.
COc1cccc(Nc2nnc(SCN3C(=O)c4ccccc4C3=O)s2)c1,-,-,-,-,-,-
Cc1occc1C(=O)NNC(=O)CN1C(=O)NC(C)(c2ccccc2)C1=O (stereo unspecified),.,-,.,.,.,-
CN(CCOc1ccccc1)C(=O)c1ccc(N2CCCC2)c([N+](=O)[O-])c1,-,-,-,-,-,-
CN(C(=O)CC1C(=O)NCCN1CC(c1ccccc1)c1ccccc1)C(C1CC1)C1CC1 (stereo unspecified),-,?,-,-,-,?
C[C@]12CC[C@H]3c4ccc(O)cc4CC[C@@H]3[C@H]1CC[C@@H]2OC(=O)CCc1ccccc1,.,.,.,-,.,.
C/C(=N\NC(=O)c1ccc(C)cc1C)c1ccc2c(c1)Nc1ccccc1S2,40,-,30,-,-,-
Cc1ccc(OCC(=O)NCc2cccs2)c([N+](=O)[O-])n1,-,-,-,-,-,-
Cc1ccc(C(=O)c2coc3ccc(O)cc23)cc1,41,-,34,-,-,-
c1ccc(-c2noc(CN3CCc4sccc4C3)n2)cc1,-,-,18,-,-,?
Cn1cccc1/C=N/NC(=O)Cc1ccccc1,-,-,-,-,-,?
COc1ccc(/C=N/NC(=S)Nc2cccc(C(=O)O)c2)cc1,156,-,41,.,-,-
Cc1ccc(C)c(NC(=O)C2CC3CCC2C3)c1 (stereo unspecified),-,-,14.1,-,-,-
COc1ccccc1-c1cc(C(=O)N/N=C\c2cnn(C)c2C)c2ccccc2n1,-,-,-,-,-,?
CCN(CC)S(=O)(=O)c1cnccc1N1CCN(c2cccc(Cl)c2)CC1,-,3.29µM,-,-,-,2.94µM
O=C1c2nc3cc(-c4ccco4)[nH]n3c(=O)c2CN1Cc1ccccc1,-,-,-,-,-,-
Cc1cc(C)cc(OCC(=O)NCC2CCCO2)c1 (stereo unspecified),100,-,24,-,-,-
COc1ccccc1-c1cc(C(=O)Nc2cc(C)nn2-c2ccccc2)no1,-,?,-,-,-,?
Cc1ccc(O)c(C2=Nc3ccccc3C2(C)C)c1,89,-,49,-,-,-
COc1ccc(-c2nc(CS(=O)CC(=O)NCc3ccc4c(c3)OCO4)c(C)o2)cc1OC (stereo unspecified),-,-,-,-,-,?
SMILES,Shiga toxin inh,Pf growth 48h,Cycloheximide cs,NS1 inh,Giardia FBPA inh,Pf growth 96h
Oc1c(Br)cc(C2N=C(c3ccccc3)NO2)cc1Br (stereo unspecified),103.3,-,25.8,-,-,-
O=C(CCCN1C(=O)/C(=C/c2ccc(F)cc2)SC1=S)NC1CCS(=O)(=O)C1 (stereo unspecified),-,9.3µM,-,-,-,10µM
Cc1ccc(OCCn2cc(C(=S)N3CCCC3)c3ccccc32)cc1C,-,?,-,-,-,?
COc1ccc(S(=O)(=O)N2Cc3ccccc3CC2C(=O)Nc2ccc(O)cc2)cc1OC (stereo unspecified),-,?,-,-,-,3.7µM
CC(C)C[C@@H](CC(=O)N[C@H](CC(=O)N[C@@H]1CCCC[C@H]1C(=O)N[C@H](CC(=O)N[C@@H](CCC(=O)O)CC(=O)O)Cc1ccccc1)C(C)C)NC(=O)[C@@H]1CNCC[C@H]1N,.,.,.,.,-,.
Cc1cccc(NC(=O)Cn2c(=O)n(Cc3ccco3)c(=N)c3c4c(sc32)COC(C)(C)C4)c1,-,.,-,-,-,8.28µM
Nc1nc2c(ncn2C2OC(CO)CC2O)c(=O)[nH]1 (stereo unspecified),.,.,.,.,-,.
Cc1c(C(=O)N2CCN(C(c3ccccc3)c3ccccc3)CC2)oc2ccccc12,.,6.6µM,.,.,.,15µM
COc1cc(OC)cc(-c2c(C#Cc3ccsc3)c3cc(-c4cccc5[nH]ccc45)ccc3n2C)c1,.,11.7µM,.,.,.,3.29µM
CC1(C)CC(=O)C2=C(C1)OC(N)=C(C#N)C2c1ccccc1[N+](=O)[O-] (stereo unspecified),-,-,-,-,?,-
C/C(=N\Nc1cccc([N+](=O)[O-])c1)c1cc(F)ccc1O,109.0,-,46.9,-,-,-
Cc1cc(C)n2c(Br)c(CSc3nc4ccccc4o3)nc2n1,-,-,41,-,-,-
CC(C)(C)[C@@H]1C=C(C(=O)N2CCN(Cc3ccc4c(c3)OCO4)CC2)O[C@H](OCc2ccc(CO)cc2)C1,-,10µM,-,-,-,12µM
COc1ccccc1C1/C(=C(\O)c2ccc3c(c2)OCCO3)C(=O)C(=O)N1Cc1cccnc1 (stereo unspecified),-,-,-,-,-,-
O=C(NCc1ccccc1)c1cc(-c2cccc(O)c2)on1,61,-,25,-,-,-
CC1=[N+](C)c2ccc3ccccc3c2C1(C)C,-,?,-,-,?,11.7µM
COc1ccc(C(=O)N/C(=C\c2cn(C)c3ccccc23)C(=O)N2CCN(C)CC2)cc1OC,-,-,-,-,-,-
Cc1sc(NC(=O)CSc2nnc(-c3ccc(F)cc3)o2)c(C#N)c1C,-,-,-,-,-,9.28µM
CCc1ccc(/C=N/NC(=O)Cc2cccn2C)cc1,51,-,29,-,-,-
COc1ccc(/C=N/NC(=O)CSc2ccccn2)cc1OC,30,-,23,-,-,-
COc1ccc(CCNC(=O)c2c(N)n(CCN3CCOCC3)c3nc4ccccc4nc23)cc1OC,-,9.28µM,-,-,-,4.65µM
CCOc1ccc(-n2c(Cc3cc(=O)[nH]c(=O)[nH]3)nnc2SC(C)C(=O)OC)cc1 (stereo unspecified),-,.,-,-,-,9.3µM
CN1CCC(=NNC(=O)CN(c2ccccc2)S(=O)(=O)c2ccccc2)CC1,-,-,-,?,.,-
NNc1nc2sc3c(c2c(=O)n1-c1ccccc1)CCCC3,-,-,23.4,?,?,-
O=C(O)COCC(=O)N1CCCN(c2nccc(C(F)(F)F)n2)CC1,-,-,-,-,-,-
O=C(NCC1OCCc2ccccc21)c1cc(COc2c(F)cccc2F)on1 (stereo unspecified),49.3,-,34.6,-,-,13.1µM
O=C(Cc1ccc(Cl)cc1)Nc1ccc(-c2nnc(-c3ccco3)o2)cc1,-,?,-,-,-,-
COc1ccccc1-n1c(/C=C/c2ccccn2)nc2ccccc2c1=O,-,?,-,-,-,?
